The source of these data is PubChem BioAssay (NCI).

The panel holds about 79,000 compounds, 15% with a hit somewhere; the sample as a whole holds those more often. Values without a mark were called inactive. Activity calls are given as the source filed them. Cut-off read from the data, not from the text of the source: active = growth inhibition above about 70%; inactive = the rest.

This assay is described as follows: NCI Yeast Anticancer Drug Screen. Data for the sgs1 mgt1 strain (AID 161).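 Note: 0% = growth of cultures given vehicle only.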 Particulars: S. cerevisiae sgs1 mgt1 strain, at 50.0 µM, hits give high values. A digest of the protocol:
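This yeast growth screen uses a strain with defined DNA-repair lesions; compound-treated growth is compared with vehicle-treated growth.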
With `c1ccc(B2OCC(C3OB(c4ccccc4)OC4COB(c5ccccc5)OC43)O2)cc1` (stereo not given), the growth inhibition is -1.2%. In the case of `Cn1c(=O)c(-c2ccccc2)cc2ccccc21` it was -3.85%; in that of `CCOC(=O)c1ccc(-c2ccccc2)cc1`, -14.7%; in that of `N#Cc1c(N)c(C(=O)O)nn(-c2cccc(C(F)(F)F)c2)c1=O`, 44%. For the compound `O/N=C1/CCCCCC1NO` (stereo not given), the growth inhibition is -22.7%. In the case of `NCCC1([N+](=O)[O-])CCNCC1` it was -6.15%; in that of `O=C(NCc1ccccc1)C1C2C=CC(C2)C1C(=O)NCc1ccccc1` (stereo not given), 30.4%. For `Nc1ccc[nH]c1=O`, the growth inhibition was 19.6%. In the case of `CC(C)(C)c1ccc(OCCCl)c(Cl)c1` it was 33.7%; in that of `COC(=O)c1cc(C)cc(N(c2ccccc2[N+](=O)[O-])S(=O)(=O)c2ccc(C)cc2)c1C`, -25.3%; in that of `Cc1ccc(N=c2cc(-c3ccccc3)oc3ccccc23)cc1`, 11.7%. In the case of `COc1cc(C)c(C(=O)c2ccccc2NS(=O)(=O)c2ccc(C)cc2)cc1OC` it was -1.5%. In the case of `C[n+]1nc([O-])oc1-c1ccccc1`, the growth inhibition was 11.4%. `Cn1ncc2c(=O)[nH]c(=S)[nH]c21`: the growth inhibition was -5.65%.

As for `Cc1ccc(S(=O)(=O)C(Sc2ccccc2)=S=NC(C)(C)C)cc1`, the growth inhibition was 89.3% (active). The result for `Cc1ccc(NC(=O)CCc2nnc3s/c(=C\c4cccc([N+](=O)[O-])c4)c(=O)n23)cc1` reads -10.6%; that for `CCOc1c(N=Nc2ccccc2C)c(-c2ccccc2)nn1C(N)=S`, 5.4%. The result for `C(=N\N1CCN(/N=C/c2ccc3ccccc3n2)CC1)/c1ccc2ccccc2n1` reads 11.9%; that for `NC(=S)c1ccccn1`, 32.8%.

As for `CC(=O)CCCCCCCCCCCCCC(C)=O`, the growth inhibition is -21.1%.

In the case of `CCOC(=O)/C=C/C(=O)O.[Cu+2]`, the growth inhibition is -4%. In the case of `CCCCCCC1OCCC(C)O1` (stereo not given) it was 16.9%. The result for `O=C(O)c1c(Br)c(Br)c(Br)c(Br)c1C(=O)Nc1ccc(Cl)cc1C(F)(F)F` reads 11.1%. In the case of `Cc1cc(C)nc(N)n1` it was -1.85%; in that of `C(=NCc1ccccc1)c1ccccc1-c1ccccc1C=NCc1ccccc1`, 98.8% (active).

As for `CC(C)CCCC(C)C1CCC2C3CC(=O)C4C=CCCC4(C)C3CCC12C` (stereo not given), the growth inhibition is 27.6%. On to `O=C(CC(=O)C(=O)CC(=O)OCc1ccccc1)OCc1ccccc1`, for which the growth inhibition is -0.3%. On to `CCOc1c(N=Nc2ccccc2Cl)c(-c2ccccc2)nn1C(N)=S`, for which the growth inhibition was -1.95%. In the case of `Brc1nccs1` it was -13.2%; in that of `Cc1ccc(S/C=C/C(=O)Nc2ccccc2)cc1`, 7.1%. Consider `c1ccc2c(c1)ncc1cc3c(cc12)[nH]c1ccccc13`, for which the growth inhibition is 16.6%. The result for `Nc1nc(SCc2ccccc2)c2ncn(C3CC(O)C(CO)O3)c2n1` (stereo not given) reads 3.1%; that for `S=C1SCN(c2ccc3c(c2)OCO3)CN1c1ccc2c(c1)OCO2`, 20.9%; that for `C[Si](C)(CNCCN)O[Si](C)(C)CNCCN`, -3.3%.

On to `O=C(CCC(CCC(=O)c1ccccc1)[N+](=O)[O-])c1ccccc1`, for which the growth inhibition was 7.65%.

With `Cc1nc(-c2ccccc2)oc1-c1ccccc1`, the growth inhibition was -1.7%.

In the case of `Clc1ccc(CSc2ccc3nncc(SCc4ccc(Cl)cc4Cl)c3c2)c(Cl)c1`, the growth inhibition is 15.1%.

In the case of `Cc1cc(C)c2c(SCc3ccc(Cl)cc3Cl)nc(N)nc2n1`, the growth inhibition was 45.9%. For `CCCCN1C(=O)c2cc(=O)[nH]c(O)c2C1C` (stereo not given), the growth inhibition was -25.9%.

For the compound `C1=C(c2ccccc2)CC(c2ccc(-c3ccccc3)cc2)=C1`, the growth inhibition was 1.55%.
